The text below walks through data of the supplement of paper PMC10600219.

Counter-ions that a name gives are not always drawn. In all, about 2,800 compounds were measured (“cell viability relative to vehicle”: median about 0.98, lowest 2% from about 0.45 on). For the sample, the lowest values were picked, then their nearest neighbours and some compounds at random.

This assay relates to NCI-H2228 alectinib-DTP. Put plainly: cell viability relative to vehicle (fraction of vehicle); NCI-H2228 is an ALK-positive lung cancer line and DTP means drug-tolerant persister; higher = less growth inhibition. The following applies: 100 nM; treatment time 6 days. The essentials:
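Each value is viability relative to vehicle-treated cells, measured as ATP with the CellTiter-Glo 3D Cell Viability Assay. Parental NCI-H2228 cells and drug-tolerant persisters (1000 nM targeted drug, 13 days) in 384-well plates received the 3114-agent TargetMol anti-cancer compound library at 100 nM, or DMSO, and were read 6 days later.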
Turning to `CC(C)[C@]12O[C@H]1[C@@H]1O[C@]13[C@]1(O[C@H]1C[C@H]1C4=C(CC[C@@]13C)C(=O)OC4)[C@@H]2O` [Triptolide], the cell viability was found to be 0.133.

As for `CCCC(C)(C)c1ccc2c(c1)OC(C)(C)[C@@H]1CC=C(C)C[C@@H]21`, the cell viability was 0.862.

Take `Cc1ccc(/N=C/N(C)/C=N/c2ccc(C)cc2C)c(C)c1` [Amitraz]: the cell viability stood at 0.902.

`COc1ccc2c(c[n+](C)c3c4cc5c(cc4ccc23)OCO5)c1OC` [Chelerythrine] showed a cell viability of 1.03.

For the compound `COc1ccc2c(c[n+](C)c3c4cc5c(cc4ccc23)OCO5)c1OC` [Chelerythrine chloride], the cell viability amounted to 1.04.

`CC(=O)O[C@H]1C(=O)[C@@]2(C)[C@H]([C@H](OC(=O)c3ccccc3)[C@]3(O)C[C@H](O)C(C)=C1C3(C)C)[C@]1(OC(C)=O)CO[C@@H]1C[C@@H]2O` [Baccatin III] yielded a cell viability of 1.

As to `C/C(=C\c1csc(C)n1)[C@@H]1C[C@@H]2O[C@@H]2CCC[C@H](C)[C@H](O)[C@@H](C)C(=O)C(C)(C)[C@@H](O)CC(=O)O1` [Epothilone A], the cell viability turned out to be 0.529.

Consider `C/C(=C\c1csc(C)n1)[C@@H]1C[C@@H]2O[C@]2(C)CCC[C@H](C)[C@H](O)[C@@H](C)C(=O)C(C)(C)[C@@H](O)CC(=O)O1` [Epothilone B], for which the cell viability was found to be 0.433.

Turning to `C[C@@H]1C(=O)O[C@H]2[C@H](O)[C@@]34O[C@@H]5OC(=O)[C@H](O)[C@@]56[C@H](C(C)(C)C)[C@H](O)C(OC3=O)[C@]64[C@@]12O` (stereo partly specified) [Ginkgolide C], the cell viability is 0.969.

Compound `C/C=C/c1cc(OC)c(OC)cc1OC` [alpha-Asarone] had a cell viability of 0.92.

Compound `NC[C@H](CC(=O)O)c1ccc(Cl)cc1` [(R)-baclofen] returned a cell viability of 1.07.

Compound `NCCc1c[nH]c2ccccc12` [Tryptamine] came in with a cell viability of 1.12.

As to `NCCCNCCCN` [Bis(3-aminopropyl)amine], the cell viability is 0.833.

Turning to `CO[C@H]1C[C@H](O[C@H]2CC[C@]3(C)[C@H]4CC[C@]5(C)[C@@H](C6=CC(=O)OC6)CC[C@]5(O)[C@@H]4CC[C@]3(O)C2)O[C@H](C)[C@H]1O[C@@H]1O[C@H](CO)[C@@H](O)[C@H](O)[C@H]1O` [Periplocin], the cell viability was 0.443.

`CCC(C)C(=O)O[C@@H]1[C@@H](OC(C)=O)[C@]2(C)[C@H](C(C)=O)CC[C@@]23O[C@]32CC[C@H]3C[C@@H](O[C@H]4C[C@@H](OC)[C@H](O[C@@H]5O[C@H](C)[C@@H](O)[C@@H](OC)[C@H]5O)[C@@H](C)O4)CC[C@]3(C)[C@@H]12` (stereo partly specified) [Tenacissoside H] registered a cell viability of 1.14.

The compound `CC(=O)O[C@H]1C[C@H](O[C@H]2[C@@H](O)C[C@H](O[C@H]3[C@@H](O)C[C@H](O[C@H]4CC[C@@]5(C)[C@H](CC[C@@H]6[C@@H]5C[C@@H](O)[C@]5(C)[C@@H](C7=CC(=O)OC7)CC[C@]65O)C4)O[C@@H]3C)O[C@@H]2C)O[C@H](C)[C@H]1O[C@@H]1O[C@H](CO)[C@@H](O)[C@H](O)[C@H]1O` [Lanatoside C] gave a cell viability of 0.49.

For `NCC(CC(=O)O)c1ccccc1` (stereo unspecified) [Phenibut], the cell viability was 1.03.

In turn, `COc1ccc2c(c1O)-c1c(OC)c(OC)cc3c1[C@H](C2)N(C)CC3` [(+)-Isocorydine hydrochloride] came in with a cell viability of 0.9.

Regarding `CCC12C=CCN3CC[C@@]4(c5ccc(OC)cc5N(C)[C@H]4[C@@](O)(C(=O)OC)[C@@H]1OC(C)=O)[C@@H]32` (stereo partly specified) [Vindoline], the cell viability amounted to 1.1.

`N#CC(C#N)=Cc1ccc([N+](=O)[O-])c(O)c1` registered a cell viability of 1.05.

As to `C[C@H]1CCC/C=C/[C@@H]2C[C@H](O)C[C@H]2[C@H](O)/C=C/C(=O)O1` [Brefeldin A], the cell viability stood at 0.0894.

Compound `C[C@H]1C(=O)O[C@@H]2CCN3CC=C(COC(=O)[C@](C)(O)[C@]1(C)O)[C@H]23` [Monocrotaline] displayed a cell viability of 0.941.

As to `C[N+]1([O-])[C@@H]2CC(OC(=O)[C@H](CO)c3ccccc3)C[C@H]1[C@@H]1O[C@@H]12` (stereo partly specified) [Scopolamine N-oxide HBr], the cell viability came out at 1.07.

`C[C@@H]1CCC=C2C(=O)C[C@H]3OOC(C)(C)[C@H]3[C@]21C` [Nardosinone]: the cell viability amounted to 0.941.

Consider `COc1ccc2c(c1)[nH]c1c(C)nccc12` [Harmine], for which the cell viability amounted to 0.801.

`Nc1ncnc2c1ccn2[C@@H]1O[C@H](CO)[C@@H](O)[C@H]1O` [Tubercidin] yielded a cell viability of 0.389.

Turning to `CC(=O)Nc1ccc(OC[C@](C)(O)C(=O)Nc2ccc([N+](=O)[O-])c(C(F)(F)F)c2)cc1` [Andarine], the cell viability worked out at 0.917.

In turn, `C[C@H](CS(C)(=O)=O)n1ccc2c(C(F)(F)F)c(C#N)ccc21` displayed a cell viability of 1.09.

`O=P(O)(NCCCl)NCCCl` [Palifosfamide] returned a cell viability of 1.17.

`Cc1c(N[C@@H](c2nnc(-c3ccc(C#N)cc3)o2)[C@H](C)O)ccc(C#N)c1Cl` [Testolone] had a cell viability of 1.21.

`C[C@]12CC[C@H](O)C[C@H]1CC[C@@H]1[C@@H]2CC[C@]2(C)[C@@H](c3ccc(=O)oc3)C[C@H]3O[C@]132` [Resibufogenin] had a cell viability of 1.07.

In turn, `C[C@]12CC[C@H](O)C[C@@H]1CC[C@@H]1[C@@H]2CC[C@]2(C)C(=O)CC[C@@H]12` [Epiandrosterone] registered a cell viability of 0.814.

`CC(=O)O[C@H]1[C@H]2O[C@]23[C@@H]2CC[C@@H]4C[C@@H](O)CC[C@]4(C)[C@H]2CC[C@]3(C)[C@H]1c1ccc(=O)oc1` [Cinobufagin] yielded a cell viability of 0.142.

On to `C[C@]12CC[C@H](O)C[C@H]1CC[C@@H]1[C@@H]2CC[C@]2(C)[C@@H](c3ccc(=O)oc3)CC[C@]12O` [Bufalin], for which the cell viability was 0.101.

As to `C[C@]12CC[C@H](O)C[C@H]1CC[C@@H]1[C@@H]2CC[C@]2(C)[C@@](O)(c3ccoc3)CC[C@]12O` [Rostafuroxin], the cell viability was 0.988.

In turn, `Cc1c(C(=O)Nc2cccc(C(F)(F)F)c2)cc(-c2ccccc2)n1CCCN1CCOCC1` had a cell viability of 0.946.

Regarding `Cc1ccccc1-n1c(Cn2cnc3c(N)ncnc32)nc2cccc(C)c2c1=O`, the cell viability came to 1.07.

As to `C=C1C2CC3(C1O)C1CC4C5(C)CCC(O)C4(C1N(CC)C5)C3CC2=O` (stereo unspecified) [Napellonine], the cell viability came to 0.931.

`CCO[C@H]1O[C@@H]2O[C@@]3(C)CC[C@H]4[C@H](C)CC[C@@H]([C@H]1C)[C@@]24OO3` [Arteether]: the cell viability is 0.856.

Regarding `CC(=O)OC(C)(C)/C=C/C(=O)[C@](C)(O)[C@H]1[C@H](O)C[C@@]2(C)[C@@H]3CC=C4[C@H](C[C@H](O)C(=O)C4(C)C)[C@]3(C)C(=O)C[C@]12C` [Cucurbitacin B], the cell viability turned out to be 0.146.

The compound `COc1ccc2c(c1OC)CN1CCc3cc4c(cc3C1C2)OCO4` (stereo unspecified) [Tetrahydroberberine THB] gave a cell viability of 1.01.

On to `CCc1c2c(nc3ccccc13)-c1cc3c(c(=O)n1C2)COC(=O)[C@]3(O)CC` [7-Ethylcamptothecin], for which the cell viability came out at 0.361.

Compound `CC[C@@]1(O)C(=O)OCc2c1cc1n(c2=O)Cc2cc3ccccc3nc2-1` [(S)-(+)-Camptothecin] returned a cell viability of 0.36.

`COc1ccc(/C=C/C=C2C(=O)NC(=O)NC2=O)cc1` yielded a cell viability of 0.972.

In the case of `N#C/C=C1/C=C[C@@H](O)[C@H](O)[C@H]1O[C@@H]1O[C@H](CO)[C@@H](O)[C@H](O)[C@H]1O` [Griffonin], the cell viability amounted to 0.984.

The compound `Clc1ccc([C@]23CNC[C@H]2C3)cc1Cl` [Amitifadine hydrochloride] came in with a cell viability of 1.06.

On to `CC(=O)O[C@H]1CC[C@H]2[C@@H]3CCC4=CC(=O)CCC4=C3C=C[C@]12C` [Trenbolone acetate], for which the cell viability turned out to be 1.15.

On to `N#C[C@H](O[C@@H]1O[C@H](CO[C@@H]2O[C@H](CO)[C@@H](O)[C@H](O)[C@H]2O)[C@@H](O)[C@H](O)[C@H]1O)c1ccccc1` [Amygdalin], for which the cell viability was determined as 0.879.

Compound `N#Cc1nn(-c2c(Cl)cc(C(F)(F)F)cc2Cl)c(N)c1[S+]([O-])C(F)(F)F` (stereo unspecified) [Fipronil] displayed a cell viability of 0.905.

The compound `CC1=C[C@H]2[C@@]3(O)[C@H](C)[C@@H](O)[C@]4(O)[C@H]([C@@H]3C=C(CO)C[C@]2(O)C1=O)C4(C)C` [Phorbol] displayed a cell viability of 0.999.

`O=C(/C=C/c1ccccc1)OC[C@H]1O[C@@H](O[C@@H]2OC=C[C@H]3[C@H](O)[C@@H]4O[C@]4(CO)[C@@H]23)[C@H](O)[C@@H](O)[C@@H]1O` [Picroside I] displayed a cell viability of 1.06.
